Assay outcomes as filed in PubChem BioAssay.
The full list was thinned out, with hits kept by preference.
IDE exosite inh: exo-site inhibitors of human IDE, primary screen, biochemical, fluorescence anisotropy, probe displacement; AID 1259349, 2017; actives 6.3% (n = 17,000); Insulin-degrading enzyme (Homo sapiens), P14735; purified IDE, FL-6b probe fluorescence polarization; active compounds read low; z-score at 20 µM;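 active means z-score of -3 or lower, meaning strong loss of probe binding signal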;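 further: His-tagged human IDE residues 42-1019 made in E. coli with 30 nM FL-6b probe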
* marks the source's active call; other numbers are inactive results.

`O=C(Cc1ccccn1)N1CCCCN2[C@H](C1)[C@H](c1ccc(Br)cc1)[C@@H]2CO` gave IDE exosite inh 4.45.
For O=C(Cc1ccccn1)N1CCCCN2[C@@H](CO)[C@@H](c3ccc(-c4ccccc4F)cc3)[C@@H]2C1 the results were IDE exosite inh -5.62*.
Screening O=C(Cc1ccncc1)N1CCCCN2[C@H](CO)[C@H](c3ccc(C#Cc4ccccc4F)cc3)[C@@H]2C1 returned IDE exosite inh -4.35*.
Screening N#Cc1cccc(-c2ccc([C@H]3[C@@H](CO)N4CCCCN(C(=O)Cc5ccccc5)C[C@@H]34)cc2)c1 returned IDE exosite inh 2.46.
Screening O=C(Cc1ccccn1)N1CCCCN2[C@H](CO)[C@@H](c3ccc(Br)cc3)[C@H]2C1 returned IDE exosite inh -0.922.
For Cc1ccccc1-c1ccc([C@@H]2[C@@H](CO)N3CCCCN(C(=O)Cc4ccccn4)C[C@@H]23)cc1 the results were IDE exosite inh -9.54*.
For O=C(Cc1ccccn1)N1CCCCN2[C@H](CO)[C@@H](c3ccc(-c4ccccc4F)cc3)[C@H]2C1 the results were IDE exosite inh -0.276.
Screening C[C@H](CO)N1C[C@H](C)[C@@H](CN(C)C(=O)Oc2cccc3ccccc23)OCc2cnnn2CCCC1=O returned IDE exosite inh -1.09.
Screening N#Cc1ccc(-c2ccc([C@H]3[C@H]4CN(C(=O)Cc5ccccc5)CCCCN4[C@H]3CO)cc2)cc1 returned IDE exosite inh 2.88.
`O=C(Cc1ccccn1)N1CCCCN2[C@H](CO)[C@H](c3ccc(-c4ccccc4)cc3)[C@H]2C1` gave IDE exosite inh -4.65*.
`O=C(Cc1ccncc1)N1CCCCN2[C@H](C1)[C@@H](c1ccc(C#Cc3ccccc3F)cc1)[C@@H]2CO` gave IDE exosite inh -1.78.
C/C=C/c1ccc([C@@H]2[C@H]3CN(C(=O)Cc4ccncc4)CCCCN3[C@H]2CO)cc1 was read as IDE exosite inh 2.83.
O=C(Cc1ccncc1)N1CCCCN2[C@H](CO)[C@@H](c3ccc(C#Cc4ccccc4F)cc3)[C@@H]2C1 was read as IDE exosite inh -1.19.
`C/C=C/c1ccc([C@H]2[C@@H](CO)N3CCCCN(C(=O)Cc4cccnc4)C[C@@H]23)cc1` gave IDE exosite inh -0.182.
Screening O=C(Cc1ccccn1)N1CCCCN2[C@H](C1)[C@@H](c1ccc(C#Cc3ccccc3)cc1)[C@@H]2CO returned IDE exosite inh -6.34*.
Screening O=C(Cc1cccnc1)N1CCCCN2[C@H](CO)[C@H](c3ccc(/C=C/c4ccccc4)cc3)[C@@H]2C1 returned IDE exosite inh -11.2*.
`O=C(Cc1cccnc1)N1CCCCN2[C@H](CO)[C@H](c3ccc(C#CC4CCCC4)cc3)[C@@H]2C1` gave IDE exosite inh 1.44.
For O=C(Cc1ccccn1)N1CCCCN2[C@@H](CO)[C@@H](c3ccc(-c4ccccc4)cc3)[C@@H]2C1 the results were IDE exosite inh -3.54*.
Screening O=C(Cc1ccccn1)N1CCCCN2[C@@H](CO)[C@H](c3ccc(-c4ccccc4F)cc3)[C@@H]2C1 returned IDE exosite inh 0.00797.
CN(C)CC#Cc1ccc([C@@H]2[C@@H](CO)N3CCCCN(C(=O)Cc4ccccn4)C[C@H]23)cc1 was read as IDE exosite inh -1.42.
Screening COc1ccc(-c2ccc([C@@H]3[C@H]4CN(C(=O)Cc5ccncc5)CCCCN4[C@H]3CO)cc2)cc1 returned IDE exosite inh 0.327.
`OC[C@@H]1Nc2ccc(C#Cc3cccnc3)cc2[C@@H]2NCC[C@H]12` gave IDE exosite inh 1.59.
N#Cc1ccc(-c2ccc([C@H]3[C@@H](CO)N4CCCCN(C(=O)Cc5ccccc5)C[C@H]34)cc2)cc1 was read as IDE exosite inh -1.83.
C/C=C/c1ccc([C@@H]2[C@@H](CO)N3CCCCN(C(=O)Cc4cccnc4)C[C@H]23)cc1 was read as IDE exosite inh 1.25.
`COCC#Cc1ccc([C@H]2[C@H](CO)N3CCCCN(C(=O)Cc4ccccn4)C[C@@H]23)cc1` gave IDE exosite inh 0.327.
O=C(O)[C@H]1[C@H](CO)[C@H]2Cn3c(ccc(C4=CCCCC4)c3=O)[C@@H]1N2C(=O)Cc1ccccn1 was read as IDE exosite inh 1.09.
For N#Cc1cccc(-c2ccc([C@@H]3[C@H](CO)N4CCCCN(C(=O)Cc5ccccc5)C[C@@H]34)cc2)c1 the results were IDE exosite inh 2.65.
For O=C(Cc1ccccn1)N1CCCCN2[C@H](CO)[C@H](c3ccc(-c4ccc(F)cc4)cc3)[C@H]2C1 the results were IDE exosite inh 3.24.
`C/C=C/c1ccc(C2[C@@H]3CN(Cc4cocn4)C[C@H]2N3)cc1` (some centres undefined) gave IDE exosite inh 1.31.
For O=C(Cc1ccccn1)N1CCCCN2[C@H](C1)[C@@H](c1ccc(-c3ccccc3)cc1)[C@@H]2CO the results were IDE exosite inh -1.21.
`CCCC#Cc1ccc([C@H]2[C@@H](CO)N3CCCCN(C(=O)Cc4ccccn4)C[C@H]23)cc1` gave IDE exosite inh -1.44.
`CCCC#Cc1ccc([C@@H]2[C@@H](CO)N3CCCCN(C(=O)Cc4ccccn4)C[C@H]23)cc1` gave IDE exosite inh 0.228.
Screening O=C(Cc1cccnc1)N1CCCCN2[C@H](C1)[C@@H](c1ccc(C#CC3CCCC3)cc1)[C@@H]2CO returned IDE exosite inh 4.66.
Screening O=C(Cc1ccccn1)N1CCCCN2[C@H](CO)[C@H](c3ccc(-c4ccccc4F)cc3)[C@H]2C1 returned IDE exosite inh -4.39*.
For O=C(Cc1cccnc1)N1CCCCN2[C@@H](CO)[C@H](c3ccc(/C=C/c4ccccc4)cc3)[C@@H]2C1 the results were IDE exosite inh -9.22*.
C/C=C/c1ccc([C@@H]2[C@H]3CN(C(=O)Cc4cccnc4)CCCCN3[C@H]2CO)cc1 was read as IDE exosite inh 0.339.
CCCC#Cc1ccc([C@H]2[C@H]3CN(C(=O)Cc4ccccn4)CCCCN3[C@H]2CO)cc1 was read as IDE exosite inh -0.438.
Screening O=C(Cc1cccnc1)N1CCCCN2[C@H](C1)[C@H](c1ccc(/C=C/c3ccccc3)cc1)[C@@H]2CO returned IDE exosite inh -5.55*.
Screening O=C(Cc1ccncc1)N1CCCCN2[C@@H](CO)[C@H](c3ccc(C#Cc4ccccc4F)cc3)[C@@H]2C1 returned IDE exosite inh -0.409.
Screening CCCNC(=O)N1[C@@H]2c3ccc(-c4ccccc4OC)c(=O)n3C[C@H]1[C@H](CO)[C@H]2C(=O)OC returned IDE exosite inh 0.226.
O=C(Cc1ccccn1)N1CCCCN2[C@H](CO)[C@@H](c3ccc(-c4ccc(F)cc4)cc3)[C@@H]2C1 was read as IDE exosite inh 0.0329.
`CCCC#Cc1ccc([C@H]2[C@H](CO)N3CCCCN(C(=O)Cc4ccccn4)C[C@@H]23)cc1` gave IDE exosite inh 0.646.
`O=C(Cc1cccnc1)N1CCCCN2[C@H](C1)[C@H](c1ccc(C#CC3(O)CCCC3)cc1)[C@@H]2CO` gave IDE exosite inh -0.687.
`CCCC#Cc1ccc([C@@H]2[C@@H](CO)N3CCCCN(C(=O)Cc4ccccn4)C[C@@H]23)cc1` gave IDE exosite inh 3.57.
Screening O=C1CNC[C@@H]2[C@H](c3ccc(Br)cc3)[C@H](CO)N12 returned IDE exosite inh -0.0426.
`O=C(Cc1ccccn1)N1CCCCN2[C@H](CO)[C@H](c3ccc(Br)cc3)[C@@H]2C1` gave IDE exosite inh 4.54.
`O=C(O)[C@@H]1[C@@H](CO)[C@@H]2Cn3c(ccc(-c4cccnc4)c3=O)[C@H]1N2C(=O)Nc1cc(F)ccc1F` gave IDE exosite inh 0.198.
For COC(=O)[C@H]1[C@H](CO)[C@H]2Cn3c(ccc(-c4cccc(C(=O)N(C)C)c4)c3=O)[C@@H]1N2C(=O)NC(C)C the results were IDE exosite inh 0.784.
Screening N#Cc1cccc(-c2ccc([C@H]3[C@@H](CO)N4CCCCN(C(=O)Cc5ccncc5)C[C@@H]34)cc2)c1 returned IDE exosite inh 1.19.
For O=C(Cc1ccccn1)N1CCCCN2[C@H](CO)[C@@H](c3ccc(Br)cc3)[C@@H]2C1 the results were IDE exosite inh 1.7.
